Assay outcomes from PubChem.
Rows were chosen to be rich in hits. Some 19% of all compounds tested hit in one or more screens of this group.
HT1080NT lethal – kills 2HG-producing HT-1080-NT fibrosarcoma cells. HT-1080-NT fibrosarcoma viability, CellTiter-Glo ATP luminescence, 48 h. 360,000 tested, 1.6% active. Potency, µM (series often up to 46.1 µM), for the others: at the top dose activity, negative = less viability, most hits filed as cytotoxic;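 note: NT is the 2HG producing partner of a matched IDH1 knockdown line; potency is the fitted concentration of half-maximal effect; 0% = DMSO-treated cells and -100% = media-only wells without cells; nearly all actives have a fitted effect of over 55% in size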
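Read-out is CellTiter-Glo luminescence after 10 minutes at room temperature, following 48 hours' compound treatment of HT-1080-NT cells (750 cells/well, RPMI, 5% FBS, 37 degrees C).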
IL-1B inflam inh – inflammasome signaling inhibition, IL-1 beta readout | activity change, % at 57.5 µM | 360,000 tested, 4.7% active | THP-1 LPS/ATP IL-1B secretion, AlphaLISA, 16 h; stronger effect = lower value; in the data active = activity change below about -50%; inconclusive = mostly about -30% to -49%
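Secreted IL-1B measured by AlphaLISA bead assay after 16 h compound exposure of THP-1 cells; compounds (final up to 57.5 uM) added 1 h before LPS (250 ng/mL) and ATP (1.25 mM) stimulation; lower signal means less secretion.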
DT40 TDP1 CPT – growth inhibition of DT40 Tdp1-/-;hTDP1 cells with camptothecin (screen for TDP1 inhibitors) | chicken DT40 Tdp1-/-;hTDP1 cells + 20 nM CPT, ATP luminescence, 48 h | Potency, µM (top dose mostly 46.2 µM), for the others: at the highest dose activity change, negative = growth inhibition, hits mostly inhibitors | 420,000 tested, 12% active; note: potency is the fitted concentration of half-maximal effect; nearly all actives have a fitted effect of over 55% in size
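Chicken DT40 Tdp1-/- cells stably complemented with human TDP1 were seeded at 400 cells/well in medium containing 20 nM camptothecin, exposed to pin-transferred compounds, and grown at 37 °C for at least 48 hr. Viability was read as ATP luminescence.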
uPA generation – blocks generation of uPA at the cell surface; AID 540303; 330,000 tested, 0.31% active; cell surface uPA generation assay, qHTS; Potency, µM (top dose mostly 38.3 µM), inactives show top-dose activity change, negative = inhibition, usual class: inhibitors; active = well fitted inhibition curve with a large enough effect; inconclusive = small, poorly fitted or top-dose-only effect; inactive = no such curve, though single readings can be large or run the other way; tested in mouse RAW 264.7 cells; note: potency is the fitted concentration of half-maximal effect; nearly all actives have a fitted effect of over 55% in size
DT40 TDP1 no CPT – qHTS for Inhibitors of human tyrosyl-DNA phosphodiesterase 1 (TDP1): qHTS in cells in absence of CPT; DT40 Tdp1-/- hTDP1 cells, no CPT, ATP luminescence, 48 h; Potency, µM (top dose mostly 46.2 µM), inactives show top-dose activity change, negative = growth inhibition, actives largely listed as inhibitors; 420,000 tested, 15% active; note: potency is the fitted concentration of half-maximal effect; nearly all actives have a fitted effect of over 55% in size
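Growth kinetics read by CellTiter-Glo luminescence after ≥48 hr at 37 °C. Cells: DT40 Tdp1-/- stably carrying human TDP1, 400 per well, compound exposure in the absence of CPT (DMSO vehicle).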
HT1080 IDH1KD tx – HT-1080 IDH1 knockdown cell toxicity (counter line); HT-1080 IDH1 knockdown viability, ATP luminescence, 48 h; Potency, µM (titrated, usually from 46.1 µM), inactives show at the top dose activity, negative = toxicity, actives largely listed as cytotoxic; 360,000 tested, 2% active;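 note: potency is the fitted concentration of half-maximal effect; 0% = DMSO wells and -100% = cell-free medium wells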
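Cytotoxicity counter-line: IDH1KD HT-1080, 48 h, CellTiter-Glo. Curves classed by r2, magnitude and activity.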
* = called active by the depositor; ? = inconclusive; . = no result given; [ ] = another dose, or the depositor's remark. Unless noted, calls come from the whole dose curve; as a rule, active = well fitted curve in the direction sought with a large enough effect; inconclusive = small, poorly fitted or top-dose-only effect, or another doubt; inactive = no such curve, though single readings can be large; an effect the other way counts as inactive or inconclusive. Unless noted, % is set by controls: 0 for no effect and ±100 for the full control effect.

SMILES	HT1080NT lethal	IL-1B inflam inh	DT40 TDP1 CPT	uPA generation	DT40 TDP1 no CPT	HT1080 IDH1KD tx
COc1ccc(S(=O)(=O)N2CCCCCC2)cc1C(=O)NCc1ccc(C)cc1	-4%	-4	?	-2%	?	-9%
Cc1noc(C)c1C(=O)N1CCC2(CCCN(C(=O)Nc3cccc(F)c3)C2)CC1	.	.	15%	.	-3%	.
CN(C)c1ccc(NC(=O)CCCc2ccccc2)cc1	12%	-6	-25%	-3%	-6%	4%
COc1ccc(Oc2ncc3nc(-c4ccccc4)c(=O)n(CCC#N)c3n2)cc1	.	.	18%	.	?	.
CCn1ccc(C(=O)Nc2c(C)nn(Cc3c(F)c(F)c(F)c(F)c3F)c2C)n1	-3%	24	?	4%	16µM*	-1%
Cc1c(NS(=O)(=O)c2ccc3c(c2)OCCO3)cccc1-c1nc2cccnc2s1	-9%	-6	?	6%	12µM*	-2%
COc1cccc(CNC(=O)C2CCN(S(=O)(=O)c3ccc(Br)s3)CC2)c1	0%	2	9%	1%	-22%	2%
CCc1ccc(-c2cc(C)no2)cc1S(=O)(=O)N1CCN(c2cc(C)ccc2C)CC1	-1%	-9	?	4%	16µM*	-5%
O=C1S/C(=C\C=C\c2ccco2)C(=O)N1c1ccccc1	?	-78*	?	-4%	23µM*	?
CC1CCCCN1C(=O)COC(=O)c1ccc(=O)n(Cc2ccccc2)n1 (stereo not drawn)	15%	2	-22%	3%	-11%	15%
CC(CCc1ccccc1)NC(=O)c1ccc(-n2cncn2)c([N+](=O)[O-])c1 (stereo not drawn)	15%	4	1%	1%	-13%	0%
COc1cc(-c2nc(S(=O)(=O)c3ccc(Cl)cc3)c(N3CCOCC3)o2)cc(OC)c1OC	21%	-29	?	.	16µM*	-22%
COc1ccc(C)cc1S(=O)(=O)Nc1cccc(Cl)c1	-18%	39	?	-1%	?	-16%
COc1ccc(CCNC(=O)COc2ccc(-c3ccccc3)cc2)cc1OC	5%	-1	-20%	3%	-1%	3%
FC(F)Sc1ccc(-n2c(-c3ccc(Cl)cc3)c[n+]3c2CCC3)cc1	?	?	12µM*	-10%	15µM*	?
N#CC1=C(S)N(c2ccccc2)C(c2cccs2)NC1=O (stereo not drawn)	-4%	10	?	-4%	?	?
CC(C)c1ccc(NC(=O)C2Cc3c(-c4ccccc4Oc4ccccc4)ccnc3O2)cc1 (stereo not drawn)	-18%	-20	?	.	?	?
CCOC(=O)N1CCC(NC(=O)CN2C(=O)CCSc3ccccc32)CC1	2%	3	1%	-6%	-7%	-2%
COc1ccc2c(=O)c3c(=O)n(Cc4ccco4)c(-c4ccco4)nc3oc2c1	15%	-21	20µM*	.	?	0%
O=C(Nc1ccc(OCCO)cc1)c1csc([C@@H]2O[C@H](CO)[C@H](O)[C@H](O)[C@H]2O)n1	18%	50	15%	.	19%	2%
Cc1nc2ccccc2c2c(N)c3ccccc3n12	?	0	?	-6%	21µM*	-9%
Cc1cccnc1NC(=O)NC(=O)c1ccc(C(C)(C)C)s1	13%	-13	?	-23%	16µM*	0%
COc1ccc(OC)c(-c2cc(Cl)c3c(c2)CC(CNC(=O)c2cccnc2SC)O3)c1 (stereo not drawn)	.	.	3%[9.04 µM]	.	?	.
O=C(/C=C/c1ccccc1Cl)NC1CCCCC1	6%	?	1%	-10%	?	-2%
CCCNC(=O)C1(C)CCCN(C(=O)c2cccc(C(F)(F)F)c2)C1 (stereo not drawn)	?	33	-21%	.	-20%	11%
SMILES	HT1080NT lethal	IL-1B inflam inh	DT40 TDP1 CPT	uPA generation	DT40 TDP1 no CPT	HT1080 IDH1KD tx
O=C(C[n+]1ccc(C(=O)c2ccccc2)cc1)Nc1ccccc1OC(F)F	-7%	-14	?	1%	16µM*	-15%
CCc1ccc(OCC(=O)Nc2ccc3oc(=O)ccc3c2)cc1	-2%	4	11%	-7%	3%	2%
COC(=O)c1ccc(/C=C/C(=O)c2cccc(OC)c2)cc1	?	-101*	?	1%	23µM*	23µM*
CC(C)OC(=O)N(C)C[C@@H]1OCc2cnnn2CCCC(=O)N([C@@H](C)CO)C[C@H]1C	4%	0	14%	.	4%	24%
COc1ccc(/C=C/C(=O)Nc2ccc3nc4c(c(Nc5ccccc5OC)c3c2)CCCC4)cc1	.	.	3.3µM*	.	3.7µM*	.
O=C(c1cc(C2CC2)nn1-c1ccccc1)N1CCN(c2ccccn2)CC1	4%	-63*	?	14%	?	-1%
O=C(NCc1ccccc1)C(c1ccco1)N(C(=O)c1ccccn1)c1ccccc1 (stereo not drawn)	10%	16	10%	10%	-6%	16%
COC(=O)c1ccc(OCC(O)CNCC(c2ccc(OC)cc2)N(C)C)c(OC)c1 (stereo not drawn)	-4%	-11	-27%	-4%	-13%	11%
COc1ccccc1NS(=O)(=O)c1cc(NC(C)=O)ccc1N1CCCCC1	-3%	?	-19%	-7%	-6%	-4%
Cc1cc(C)c(CSc2nnc(C)n3c2cc2occc23)c(C)c1	.	.	18µM*	.	21µM*	.
CCOC(=O)c1c(C)n(-c2ccccc2)c2ccc(OC(=O)COc3ccccc3)cc12	.	.	?	.	-14%	.
Cc1cccc(N2CCN(S(=O)(=O)c3csc(C(N)=O)c3)CC2)c1C	.	.	12µM*	.	21µM*	.
CCO[C@H]1OC(C(=O)N2CCN(Cc3ccc4c(c3)OCO4)CC2)=C[C@@H](c2csc3ccccc23)[C@@H]1CCCO	?	-61*	?	?	?	?
